Results: the supplement of paper PMC6555819

What was measured:
Assay in all cases: PBM binding z-score (relative to random genomic background probes); higher = stronger binding; sequences stand for … in GC…GCGATTGACAGCGTAGAATGAAGG
[1] = test system: RARb homodimer (NR concentration 270 nM)
How it was run: (§1)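 For binding z-scores, the reference was random background probes on custom Agilent 4×180K protein-binding microarrays. These arrays were incubated 1 h with ligand-free nuclear receptor dimers in PBS pH 7.4, 2% milk, 0.02% Triton X-100, 1 mM DTT, 0.2 mg/mL BSA and 0.4 mg/ml salmon testes DNA. Fluorescence was scanned after antibody detection of each partner (one per run) and regression-normalized.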

[2] = test system: RARg:RXRa (NR concentration 270 nM, RXRa partner concentration 90 nM)
How it was run: as §1

[3] = test system: RARg homodimer (NR concentration 270 nM)
How it was run: as §1

[4] = test system: RXRa DBDmut IVT, anti-RXR (DBD mutation: RXRa K156A/R161A, NR concentration 90 nM)
How it was run: as §1

[5] = test system: RXRa homodimer (NR concentration 180 nM)
How it was run: as §1

[6] = test system: THRa:RXRa (NR concentration 90 nM, RXRa partner concentration 90 nM)
How it was run: as §1

[7] = test system: THRa homodimer (NR concentration 90 nM)
How it was run: as §1

[8] = test system: VDR:RXRa (NR concentration 270 nM, RXRa partner concentration 90 nM)
How it was run: as §1

[9] = test system: VDR homodimer (NR concentration 270 nM)
How it was run: as §1

ACAGACAGTTGATGAAGGTAACTCAGGCTATCAT
PBM binding z-score [1]: 0.387 | PBM binding z-score [2]: 0.00583 | PBM binding z-score [3]: 0.279 | PBM binding z-score [4]: 0.223 | PBM binding z-score [5]: 0.183 | PBM binding z-score [6]: 0.764 | PBM binding z-score [7]: 0.154 | PBM binding z-score [8]: 0.101 | PBM binding z-score [9]: 0.0979

ACTAGTTGGTCAGCTGAGGTCTCACACAATTCGG
PBM binding z-score [1]: 1.08 | PBM binding z-score [2]: 0.511 | PBM binding z-score [3]: 0.774 | PBM binding z-score [4]: 0.296 | PBM binding z-score [5]: 0.296 | PBM binding z-score [6]: 2.7 | PBM binding z-score [7]: 0.829 | PBM binding z-score [8]: 0.0458 | PBM binding z-score [9]: -0.0195

ATCTCTAGGTAAAGTTCAGTCAAAGATCGATAGA
PBM binding z-score [1]: 2.8 | PBM binding z-score [2]: 2.17 | PBM binding z-score [3]: 2.39 | PBM binding z-score [4]: 1.6 | PBM binding z-score [5]: 1.35 | PBM binding z-score [6]: 1.46 | PBM binding z-score [7]: 0.288 | PBM binding z-score [8]: 1.96 | PBM binding z-score [9]: 2.11

ATCGAAAGGTCGATGGTGAGTATACCCACCCGAA
PBM binding z-score [1]: 1.45 | PBM binding z-score [2]: 3.25 | PBM binding z-score [3]: 3.01 | PBM binding z-score [4]: 0.438 | PBM binding z-score [5]: 3.21 | PBM binding z-score [6]: 1.26 | PBM binding z-score [7]: -0.577 | PBM binding z-score [8]: 1.78 | PBM binding z-score [9]: 0.213

CCTTACGGGACACGAGGTTATAGCACGACGAGCG
PBM binding z-score [1]: 1.03 | PBM binding z-score [2]: 1.49 | PBM binding z-score [3]: 1.14 | PBM binding z-score [4]: -0.0752 | PBM binding z-score [5]: 1.19 | PBM binding z-score [6]: 1.77 | PBM binding z-score [7]: 0.83 | PBM binding z-score [8]: 0.648 | PBM binding z-score [9]: 0.544

CTGCCTAGGTCAGGGCCAGTATAGGAGGAACGTT
PBM binding z-score [1]: 2.43 | PBM binding z-score [2]: 2.85 | PBM binding z-score [3]: 3.61 | PBM binding z-score [4]: -0.445 | PBM binding z-score [5]: 1.25 | PBM binding z-score [6]: 1.88 | PBM binding z-score [7]: 0.182 | PBM binding z-score [8]: 0.0608 | PBM binding z-score [9]: -0.173

AGAATGAGGTTATTAAGATCAGCGAATTGCGGTC
PBM binding z-score [1]: 0.651 | PBM binding z-score [2]: 1.02 | PBM binding z-score [3]: 0.64 | PBM binding z-score [4]: 1.95 | PBM binding z-score [5]: 1.43 | PBM binding z-score [6]: 2.07 | PBM binding z-score [7]: 0.43 | PBM binding z-score [8]: 2.57 | PBM binding z-score [9]: 0.913

AGTCAAAGTTCTGGACGAGGTAACGTAAAGCACG
PBM binding z-score [1]: -0.148 | PBM binding z-score [2]: 0.171 | PBM binding z-score [3]: 0.32 | PBM binding z-score [4]: -0.639 | PBM binding z-score [5]: 0.0678 | PBM binding z-score [6]: 1.41 | PBM binding z-score [7]: 0.761 | PBM binding z-score [8]: -0.216 | PBM binding z-score [9]: -0.322

CCGGCTAGGTCAATGGTCAGCTAAAGCAGCTCGC
PBM binding z-score [1]: 3.19 | PBM binding z-score [2]: 3.59 | PBM binding z-score [3]: 4.45 | PBM binding z-score [4]: 1.33 | PBM binding z-score [5]: 2.4 | PBM binding z-score [6]: 2.16 | PBM binding z-score [7]: 0.768 | PBM binding z-score [8]: 0.907 | PBM binding z-score [9]: 0.413

CAAACCAGGTCAAGGTCAAAGTCGGTTTGTGCCA
PBM binding z-score [1]: 5.11 | PBM binding z-score [2]: 6.13 | PBM binding z-score [3]: 6.35 | PBM binding z-score [4]: 3.39 | PBM binding z-score [5]: 6.52 | PBM binding z-score [6]: 4.77 | PBM binding z-score [7]: 4.35 | PBM binding z-score [8]: 5.66 | PBM binding z-score [9]: 4.97

CAAACTAGGTCATTGACAGGACAGTGAATAGTAA
PBM binding z-score [1]: 2.83 | PBM binding z-score [2]: 4.74 | PBM binding z-score [3]: 4.67 | PBM binding z-score [4]: 2.28 | PBM binding z-score [5]: 2.89 | PBM binding z-score [6]: 2.91 | PBM binding z-score [7]: 1.01 | PBM binding z-score [8]: 2.42 | PBM binding z-score [9]: 1.51

ACTAGCTGGCCAAGTTTGGGTCACTCAAACAAAG
PBM binding z-score [1]: 1.35 | PBM binding z-score [2]: 0.786 | PBM binding z-score [3]: 0.564 | PBM binding z-score [4]: -0.366 | PBM binding z-score [5]: 0.323 | PBM binding z-score [6]: 1.82 | PBM binding z-score [7]: 0.793 | PBM binding z-score [8]: 0.228 | PBM binding z-score [9]: -0.123

ACTTACGGGTCAACGAGGCTATAGCACGCGTATA
PBM binding z-score [1]: 3.07 | PBM binding z-score [2]: 5.01 | PBM binding z-score [3]: 4.51 | PBM binding z-score [4]: 2.15 | PBM binding z-score [5]: 5.06 | PBM binding z-score [6]: 3.35 | PBM binding z-score [7]: 0.239 | PBM binding z-score [8]: 6.74 | PBM binding z-score [9]: 1.55

CCGACTGGGGCATAAGGTTTCCATAAGCCAGCCC
PBM binding z-score [1]: -0.165 | PBM binding z-score [2]: -0.272 | PBM binding z-score [3]: -0.139 | PBM binding z-score [4]: -0.156 | PBM binding z-score [5]: -0.0441 | PBM binding z-score [6]: -7.82e-06 | PBM binding z-score [7]: -0.206 | PBM binding z-score [8]: -0.182 | PBM binding z-score [9]: -0.137

ACTAGTTGGTCAGCTGAGGTCACCCACAATTCGG
PBM binding z-score [1]: 4.38 | PBM binding z-score [2]: 4.14 | PBM binding z-score [3]: 4.02 | PBM binding z-score [4]: 1.19 | PBM binding z-score [5]: 3.69 | PBM binding z-score [6]: 4.97 | PBM binding z-score [7]: 5.19 | PBM binding z-score [8]: 4.46 | PBM binding z-score [9]: 3.57

TTACCAAGGTGAGCTGCGGTCGTTGATCCAACTC
PBM binding z-score [1]: 0.677 | PBM binding z-score [2]: 0.0521 | PBM binding z-score [3]: 0.0746 | PBM binding z-score [4]: -0.731 | PBM binding z-score [5]: 0.198 | PBM binding z-score [6]: 2.28 | PBM binding z-score [7]: 0.255 | PBM binding z-score [8]: 0.235 | PBM binding z-score [9]: -0.523

ATCGAAAGGTCGAAGTGAGTATAGAGAAAGGGAA
PBM binding z-score [1]: 1.86 | PBM binding z-score [2]: 3.79 | PBM binding z-score [3]: 3.6 | PBM binding z-score [4]: 1.4 | PBM binding z-score [5]: 3.83 | PBM binding z-score [6]: 1.81 | PBM binding z-score [7]: -0.426 | PBM binding z-score [8]: 2.7 | PBM binding z-score [9]: 0.425

CAAACTAGGTCATCGGAAGGTCAAAGTCCGCATG
PBM binding z-score [1]: 5.46 | PBM binding z-score [2]: 8.08 | PBM binding z-score [3]: 6.47 | PBM binding z-score [4]: 2.25 | PBM binding z-score [5]: 5.58 | PBM binding z-score [6]: 4.2 | PBM binding z-score [7]: 2.3 | PBM binding z-score [8]: 5.72 | PBM binding z-score [9]: 3.67

TCATATAGGTAAAGCTGAAAGTCGAACGATATGA
PBM binding z-score [1]: -0.67 | PBM binding z-score [2]: 0.267 | PBM binding z-score [3]: 0.377 | PBM binding z-score [4]: 0.431 | PBM binding z-score [5]: 0.587 | PBM binding z-score [6]: -0.286 | PBM binding z-score [7]: -1.16 | PBM binding z-score [8]: 0.186 | PBM binding z-score [9]: -0.537

TCTAGTTGGTCAGGGAGGTCACACACGACGGGTA
PBM binding z-score [1]: 4.42 | PBM binding z-score [2]: 4.31 | PBM binding z-score [3]: 3.88 | PBM binding z-score [4]: 1.08 | PBM binding z-score [5]: 4.14 | PBM binding z-score [6]: 3.63 | PBM binding z-score [7]: 2.88 | PBM binding z-score [8]: 5.4 | PBM binding z-score [9]: 3.18

GATACAGGGTCAAGGCTAGAGTACGCGTATTGAT
PBM binding z-score [1]: 3.75 | PBM binding z-score [2]: 5.53 | PBM binding z-score [3]: 5.01 | PBM binding z-score [4]: 2.4 | PBM binding z-score [5]: 5.93 | PBM binding z-score [6]: 3.52 | PBM binding z-score [7]: 1.23 | PBM binding z-score [8]: 4.6 | PBM binding z-score [9]: 2.36

CGTCCAAGGACAAAGGTCAGTGAAGAGATGACGG
PBM binding z-score [1]: 4.61 | PBM binding z-score [2]: 5.3 | PBM binding z-score [3]: 4.95 | PBM binding z-score [4]: 1.31 | PBM binding z-score [5]: 4.03 | PBM binding z-score [6]: 4 | PBM binding z-score [7]: 1.15 | PBM binding z-score [8]: 2.64 | PBM binding z-score [9]: 0.88

CGAACTAGGTCAAGTACAGTGAATCTCCGCACGC
PBM binding z-score [1]: 3.33 | PBM binding z-score [2]: 4.45 | PBM binding z-score [3]: 5.13 | PBM binding z-score [4]: 2 | PBM binding z-score [5]: 3.13 | PBM binding z-score [6]: 3.03 | PBM binding z-score [7]: 1.56 | PBM binding z-score [8]: 2.02 | PBM binding z-score [9]: 1.45

AGAACGAGGGCAATGAGTTGATAGAACGGGTGGC
PBM binding z-score [1]: 0.861 | PBM binding z-score [2]: 1.14 | PBM binding z-score [3]: 1.61 | PBM binding z-score [4]: 2.13 | PBM binding z-score [5]: 0.744 | PBM binding z-score [6]: 0.969 | PBM binding z-score [7]: -0.182 | PBM binding z-score [8]: 5.04 | PBM binding z-score [9]: 2.82

GCTATTAGTTGAAAGGGCAACTGAATGATTCTCG
PBM binding z-score [1]: 1.9 | PBM binding z-score [2]: 1.45 | PBM binding z-score [3]: 1.31 | PBM binding z-score [4]: 0.912 | PBM binding z-score [5]: 1.25 | PBM binding z-score [6]: 0.832 | PBM binding z-score [7]: -0.217 | PBM binding z-score [8]: 0.488 | PBM binding z-score [9]: 0.256

TCATATAGGTAATACAGGTGAACGTCGGCATCTA
PBM binding z-score [1]: 0.903 | PBM binding z-score [2]: 0.819 | PBM binding z-score [3]: 0.771 | PBM binding z-score [4]: 1.86 | PBM binding z-score [5]: 1.55 | PBM binding z-score [6]: 1.18 | PBM binding z-score [7]: 0.563 | PBM binding z-score [8]: 1.18 | PBM binding z-score [9]: 0.482
